Several values for one entry are separate records, joined by “and”; a condition that tells them apart may be missing. Equal values may be shown once. Where a name gives a salt, the structure may show the parent alone.
What was measured:
Test in all cases: cell viability relative to vehicle control; higher = less cytotoxic
Conditions in all cases: 10 µM
[1] = tested on: K562
Outline: (§1)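 CRISPR-edited mutant clones and isogenic wild-type clones from four leukaemia lines were screened against Selleck bioactive, kinase and epigenetic probe libraries, with identity-inconsistent compounds excluded. Each compound was acoustically dispensed at a single 10 µM dose into 384-well plates holding 2000 cells in 50 µL medium per well. After 48 h the supernatant was removed and CellTiter-Glo luminescence was read. Viability was expressed as percent of the on-plate vehicle control and analysed in Genedata Screener.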

[2] = tested on: MARIMO
Outline: as §1

[3] = tested on: MOLM14
Outline: as §1

[4] = tested on: OCI-AML2
Outline: as §1

| SMILES | cell viability ([1]; SRSF2 genotype: SRSF2 P95H/wt) | cell viability ([1]; SRSF2 genotype: SRSF2 wt/wt) | cell viability ([2]; SRSF2 genotype: SRSF2 P95H/wt) | cell viability ([2]; SRSF2 genotype: SRSF2 wt/wt) | cell viability ([3]; SRSF2 genotype: SRSF2 P95H/wt) | cell viability ([3]; SRSF2 genotype: SRSF2 wt/wt) | cell viability ([4]; SRSF2 genotype: P95H/wt) | cell viability ([4]; SRSF2 genotype: wt/wt) |
| --- | --- | --- | --- | --- | --- | --- | --- | --- |
| CCN(Cc1ccc(Cl)nc1)/C(=C/[N+](=O)[O-])NC [Nitenpyram] | 98.8% and 88.3% | 99.9% | 94.5% | 99% | 97.7% | 98.6% | 95.2% | 99.8% |
| O=C(CBr)c1ccc(O)cc1 [PTP Inhibitor I] | 106% and 101% | 107% | 103% | 104% | 97.2% | 108% | 104% | 103% |
| CCC(=O)O[C@H]1CC[C@H]2[C@@H]3CC[C@H]4CC(=O)[C@H](C)C[C@]4(C)[C@H]3CC[C@]12C [Drostanolone Propionate] | 85.6% and 88.6% | 79.2% | 72.7% | 44.8% | 77.4% | 83.8% | 63.7% | 57.3% |
| COC1=C[C@]23CCCN2CCc2cc4c(cc2[C@@H]3[C@@H]1O)OCO4 [Cephalotaxine] | 91.4% and 93.8% | 93.5% | 91% | 93.2% | 96.1% | 96.5% | 90.8% | 91.4% |
| O=C/C=C/c1ccccc1 [Cinnamaldehyde] | 97.5% and 92.8% | 94.3% | 92% | 95.3% | 96.1% | 98.9% | 102% | 102% |
| CN(C)[C@@H]1C(=O)C(C(N)=O)=C(O)[C@@]2(O)C(=O)C3=C(O)c4c(O)ccc(Cl)c4[C@@](C)(O)[C@H]3C[C@@H]12 [Chlortetracycline HCl] | 106% and 108% | 107% | 105% | 108% | 105% | 105% | 102% | 103% |
| CN1[C@@H]2CC[C@H]1C[C@@H](OC(=O)C(CO)c1ccccc1)C2 (stereo partly specified) [Atropine sulfate] | 105% and 99.4% | 100% | 105% | 112% | 110% | 107% | 94% | 97.8% |
| CC(=O)Nc1ccc(OC[C@](C)(O)C(=O)Nc2ccc([N+](=O)[O-])c(C(F)(F)F)c2)cc1 [Andarine (GTX-007)] | 103% and 99% | 107% | 98.4% | 105% | 106% | 105% | 97.1% | 95.8% |
| O=C(O[C@H]1C[N+]2(CCCOc3ccccc3)CCC1CC2)C(O)(c1cccs1)c1cccs1 [Aclidinium Bromide] | 104% and 98.9% | 101% | 108% | 111% | 103% | 106% | 106% | 106% |
| Fc1cc(F)c2c(c1)[C@H]1C=CC[C@H]1C(c1cccnc1)N2 (stereo partly specified) [Golgicide A] | 25.9% and 36.2% | 32.3% | 14.1% | 27.5% | 46.3% | 68.2% | 12.2% | 22.5% |
| CN1[C@@H]2C[C@@H](OC(=O)[C@H](CO)c3ccccc3)C[C@H]1[C@@H]1O[C@@H]12 [Scopolamine hydrobromide] | 97.1% and 95.9% | 99.9% | 101% | 109% | 104% | 100% | 102% | 104% |
| CNC(C)Cc1ccccc1OC (stereo unspecified) [Methoxyphenamine Hydrochloride] | 98% and 100% | 106% | 100% | 104% | 106% | 102% | 107% | 101% |
| Cc1c([C@H](C)[C@@H]2NC[C@@H](C)C[C@H]2O)ccc2c1C[C@H]1[C@H]2CC=C2C[C@@H](O)CC[C@@]21C [Veratramine] | 73.9% and 73% | 75% | 64.7% | 64.5% | 81.1% | 89.6% | 47.1% | 62.9% |
| CCC1(c2ccc(N)cc2)CCC(=O)NC1=O (stereo unspecified) [Aminoglutethimide (Cytadren)] | 98.1% and 103% | 110% | 96.7% | 101% | 99.8% | 103% | 107% | 108% |
| C/C(O)=C(\C#N)C(=O)Nc1cc(Br)ccc1Br | 88.8% and 87.1% | 89.1% | 88.4% | 96.5% | 78.9% | 93.7% | 86.1% | 87.7% |
| CC(O)(CS(=O)(=O)c1ccc(F)cc1)C(=O)Nc1ccc(C#N)c(C(F)(F)F)c1 (stereo unspecified) [Bicalutamide (Casodex)] | 95.5% and 101% | 106% | 95.4% | 102% | 98.7% | 98.8% | 93.8% | 91.8% |
| C=CC(=C)C [Isoprene] | 102% and 103% | 105% | 103% | 106% | 95.6% | 108% | 103% | 109% |
| COc1cc(C)[nH]c(=O)c1CNC(=O)c1c(C)n([C@H](C)C2CCN(CC(F)(F)F)CC2)c2ccccc12 | 103% and 99% | 110% | 103% | 110% | 97.2% | 95.3% | 103% | 109% |
| CC(=O)O[C@@]12CO[C@@H]1C[C@H](O)[C@@]1(C)C(=O)[C@H](O)C3=C(C)[C@@H](OC(=O)[C@H](O)[C@@H](NC(=O)c4ccccc4)c4ccccc4)C[C@@](O)([C@@H](OC(=O)c4ccccc4)[C@H]21)C3(C)C [10-deacetyl-paclitaxel] | 25.2% and 36.9% | 34.3% | 7.89% | 4.88% | 9.1% | 3.82% | 10.3% | 15.4% |
| C/C=C\c1cc(OC)c(OC)cc1OC [Beta-Asarone] | 106% and 104% | 104% | 98% | 102% | 104% | 104% | 104% | 105% |
| COc1ccc2c(c1OC)CC1c3c(cc4c(c3-2)OCO4)CCN1C (stereo unspecified) [Crebanine] | 93.7% and 93.3% | 95.9% | 80.5% | 83% | 95.9% | 93.4% | 80.6% | 84.5% |

| SMILES | cell viability ([1]; SRSF2 genotype: SRSF2 P95H/wt) | cell viability ([1]; SRSF2 genotype: SRSF2 wt/wt) | cell viability ([2]; SRSF2 genotype: SRSF2 P95H/wt) | cell viability ([2]; SRSF2 genotype: SRSF2 wt/wt) | cell viability ([3]; SRSF2 genotype: SRSF2 P95H/wt) | cell viability ([3]; SRSF2 genotype: SRSF2 wt/wt) | cell viability ([4]; SRSF2 genotype: P95H/wt) | cell viability ([4]; SRSF2 genotype: wt/wt) |
| --- | --- | --- | --- | --- | --- | --- | --- | --- |
| COc1ccc(C=O)cc1O [Isovanillin] | 105% and 103% | 103% | 108% | 108% | 106% | 101% | 104% | 98.2% |
| C[C@H]1CC[C@]2(NC1)O[C@H]1C[C@H]3[C@@H]4CC[C@H]5C[C@@H](O)CC[C@]5(C)[C@H]4CC[C@]3(C)[C@H]1[C@@H]2C [Tomatidine] | 92.3% and 92% | 90.7% | 86.8% | 94.8% | 90.7% | 93.3% | 96.5% | 93.5% |
| N#CC(C#N)=Cc1ccc(O)c(O)c1 [AG 18 (Tyrphostin 23)] | 86.3% and 84.4% | 80.7% | 78.4% | 79.8% | 81.5% | 86.5% | 78.8% | 82% |
| COc1ccc(C[C@H]2NC[C@H](O)[C@H]2OC(C)=O)cc1 [Anisomycin] | 4.09% and 9.55% | 7.54% | 13.6% | 6.74% | 0.46% | 0.44% | 3.57% | 10.5% |
| CCC1CN2CCC3(C(=O)Nc4ccccc43)C2CC1C(=COC)C(=O)OC (stereo unspecified) [Isorhychophylline] | 95.3% and 96.3% | 95.5% | 83.5% | 72% | 92.5% | 89.1% | 97.3% | 89.8% |
| Cc1cc(C(C#N)c2ccc(Cl)cc2)c(Cl)cc1NC(=O)c1cc(I)cc(I)c1O (stereo unspecified) [Closantel] | 95% and 92.2% | 92.3% | 102% | 108% | 99% | 100% | 92.4% | 110% |
| CN1[C@@H]2CC[C@H]1C[C@@H](OC(=O)C(CO)c1ccccc1)C2 (stereo partly specified) [Atropine sulfate monohydrate] | 93.4% and 94.7% | 100% | 104% | 112% | 100% | 105% | 100% | 99.6% |
| C=C1C[C@@H]2[C@H](CC[C@]3(C)C(=O)CC[C@@H]23)[C@@]2(C)C=CC(=O)C=C12 [Exemestane] | 93.7% and 96.7% | 100% | 82.8% | 92.6% | 80.3% | 94.3% | 90.2% | 91.2% |
| COCC1(CO)C(=O)C2CCN1CC2 (stereo unspecified) | 35.9% and 43.5% | 63.5% | 65.3% | 57.5% | 9.18% | 3.69% | 14.8% | 15.9% |
| CCC(COC(=O)c1cc(OC)c(OC)c(OC)c1)(c1ccccc1)N(C)C (stereo unspecified) [Trimebutine maleate] | 99% and 90.6% | 98.2% | 87.9% | 90.3% | 88.9% | 98.2% | 89.9% | 97.4% |
| CC[C@]12C=CCN3CC[C@]4(C(=C(C(=O)OC)C1)Nc1ccccc14)[C@@H]32 [Tabersonine hydrochloride] | 18.2% and 28.9% | 32.3% | 13% | 13.8% | 3.62% | 1.08% | 8.35% | 13.7% |
| C[C@H]1CCCC(=O)CCC/C=C/c2cc(O)cc(O)c2C(=O)O1 [Zearalenone] | 101% and 93.8% | 99.5% | 82.7% | 88.8% | 79.2% | 99% | 88.7% | 97.7% |
| Cn1cc(C2=C(c3cn(C4CCN(Cc5ccccn5)CC4)c4ccccc34)C(=O)NC2=O)c2ccccc21 | 91.5% and 86.9% | 91.3% | 93% | 101% | 76.9% | 91.3% | 110% | 111% |
| C=C1[C@H]2C[C@@]3([C@@H]1O)[C@@H](CC2=O)[C@]12[C@@H]4C[C@H]3[C@H]1N(CC)C[C@]4(C)CC[C@@H]2O [Songorine] | 96.8% and 99.6% | 101% | 98% | 98.8% | 102% | 98.4% | 103% | 103% |
| COc1cc(C)[nH]c(=O)c1CNC(=O)c1c(C)n([C@H](C)C2CCOCC2)c2ccccc12 | 111% and 102% | 94.9% | 106% | 118% | 103% | 101% | 106% | 104% |
| c1csc(-c2ccc(-c3cccs3)s2)c1 [2,2':5',2''-Terthiophene] | 95.8% and 89.3% | 97.1% | 88.1% | 100% | 91.7% | 98.7% | 84.6% | 85.4% |
| O=S(=O)(CC1CS1)c1ccc(Oc2ccccc2)cc1 (stereo unspecified) | 88.7% and 98.8% | 92.2% | 45.8% | 73.1% | 39.1% | 29.4% | 14.9% | 14.1% |
| C=CC1CN2CCC1CC2C(O)c1ccnc2ccccc12 (stereo unspecified) [Cinchonine.cdx] | 98.1% and 107% | 102% | 105% | 105% | 95.8% | 104% | 120% | 99.7% |
| O=c1[nH]c2ccccc2n1CCCN1CCC(n2c(=O)[nH]c3cc(Cl)ccc32)CC1 [Domperidone (Motilium)] | 78.9% and 85.9% | 79.7% | 77.9% | 87.4% | 92.4% | 91.8% | 78.8% | 85.7% |
| O=c1ccc2cc3ccoc3c(O)c2o1 [Xanthotoxol] | 91.6% and 88.5% | 87.1% | 84.3% | 95.3% | 92.8% | 92.2% | 96.5% | 93.3% |
| O=[N+]([O-])c1ncc[nH]1 [Azomycin (2-Nitroimidazole)] | 102% and 103% | 101% | 101% | 101% | 95.3% | 100% | 97.8% | 96.8% |

Source: the supplement of paper PMC10981050
